Measurements: the supplement of paper PMC12067093, “Discovery and optimisation of a covalent ligand for TRIM25 and its application to targeted protein ubiquitination” (Chemical Science, 2025)
The full data set covers some 21,000 targets. This sample favours those with the largest changes.

Compound: CC1Cc2ccccc2N1C(=O)C1CCCN(C1)C(=O)CCl (mixture of isomers) [TRIM25 ligand 11 (diastereomer mixture)]
Test: probe-labelled cysteine peptide fold change vs DMSO (competition) (log2 fold change); higher = less target engagement (more negative = stronger competition)
Settings: THP-1, incubation time: 4 h
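Note: competitive chemoproteomic profiling in live THP-1 cells with an iodoacetamide desthiobiotin (IA-DTB) probe, comparing probe-labelled peptide intensities in compound-treated cells against DMSO-treated controls.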

Chain of UniProt P13674 (P13674 whole entry, looked up): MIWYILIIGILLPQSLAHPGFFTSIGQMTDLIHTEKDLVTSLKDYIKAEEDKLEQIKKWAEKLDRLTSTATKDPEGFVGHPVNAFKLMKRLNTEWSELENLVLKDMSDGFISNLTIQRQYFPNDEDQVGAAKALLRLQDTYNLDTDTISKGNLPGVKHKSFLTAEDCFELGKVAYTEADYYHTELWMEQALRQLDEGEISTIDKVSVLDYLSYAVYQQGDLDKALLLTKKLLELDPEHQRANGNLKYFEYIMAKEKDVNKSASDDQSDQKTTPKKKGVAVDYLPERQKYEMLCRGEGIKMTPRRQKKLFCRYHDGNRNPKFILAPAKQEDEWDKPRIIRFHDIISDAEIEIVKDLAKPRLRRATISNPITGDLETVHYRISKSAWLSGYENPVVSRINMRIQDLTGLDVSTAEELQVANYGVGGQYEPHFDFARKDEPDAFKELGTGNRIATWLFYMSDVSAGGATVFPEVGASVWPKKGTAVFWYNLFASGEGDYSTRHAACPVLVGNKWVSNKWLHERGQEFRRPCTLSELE
Chain of UniProt Q8NI08 (Q8NI08 whole entry, looked up): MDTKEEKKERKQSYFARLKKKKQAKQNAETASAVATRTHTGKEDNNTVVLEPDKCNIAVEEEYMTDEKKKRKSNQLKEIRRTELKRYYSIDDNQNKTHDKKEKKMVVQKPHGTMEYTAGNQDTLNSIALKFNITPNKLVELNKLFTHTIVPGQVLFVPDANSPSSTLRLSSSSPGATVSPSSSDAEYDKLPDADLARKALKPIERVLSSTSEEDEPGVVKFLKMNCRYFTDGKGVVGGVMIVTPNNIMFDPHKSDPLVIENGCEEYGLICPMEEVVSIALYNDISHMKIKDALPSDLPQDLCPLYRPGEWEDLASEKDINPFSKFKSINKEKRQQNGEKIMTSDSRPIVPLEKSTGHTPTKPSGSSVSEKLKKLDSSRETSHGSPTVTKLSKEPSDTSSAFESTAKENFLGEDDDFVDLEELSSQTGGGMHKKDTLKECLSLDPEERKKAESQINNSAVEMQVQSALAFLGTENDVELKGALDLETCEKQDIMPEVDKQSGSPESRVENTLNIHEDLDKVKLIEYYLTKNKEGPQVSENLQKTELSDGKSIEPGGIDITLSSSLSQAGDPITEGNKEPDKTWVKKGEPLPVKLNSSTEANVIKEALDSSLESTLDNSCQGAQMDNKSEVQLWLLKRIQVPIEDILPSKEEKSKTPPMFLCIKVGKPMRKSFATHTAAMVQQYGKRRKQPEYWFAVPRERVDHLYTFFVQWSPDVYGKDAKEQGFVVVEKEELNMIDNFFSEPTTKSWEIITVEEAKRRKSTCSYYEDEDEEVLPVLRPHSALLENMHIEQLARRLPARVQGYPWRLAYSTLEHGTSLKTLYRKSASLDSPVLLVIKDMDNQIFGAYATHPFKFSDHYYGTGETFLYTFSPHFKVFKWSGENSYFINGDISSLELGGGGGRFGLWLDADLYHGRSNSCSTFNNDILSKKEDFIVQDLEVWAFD
Chain of UniProt P06748 (P06748 whole entry): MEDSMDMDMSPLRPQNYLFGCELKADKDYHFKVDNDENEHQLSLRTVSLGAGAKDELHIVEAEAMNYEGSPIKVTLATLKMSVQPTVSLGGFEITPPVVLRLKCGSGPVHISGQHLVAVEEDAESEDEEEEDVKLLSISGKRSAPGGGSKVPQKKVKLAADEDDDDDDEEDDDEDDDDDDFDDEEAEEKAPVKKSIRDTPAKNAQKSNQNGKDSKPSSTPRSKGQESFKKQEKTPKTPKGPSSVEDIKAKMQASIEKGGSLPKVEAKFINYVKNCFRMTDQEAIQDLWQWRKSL
Chain of UniProt P04181 (P04181 whole entry, looked up): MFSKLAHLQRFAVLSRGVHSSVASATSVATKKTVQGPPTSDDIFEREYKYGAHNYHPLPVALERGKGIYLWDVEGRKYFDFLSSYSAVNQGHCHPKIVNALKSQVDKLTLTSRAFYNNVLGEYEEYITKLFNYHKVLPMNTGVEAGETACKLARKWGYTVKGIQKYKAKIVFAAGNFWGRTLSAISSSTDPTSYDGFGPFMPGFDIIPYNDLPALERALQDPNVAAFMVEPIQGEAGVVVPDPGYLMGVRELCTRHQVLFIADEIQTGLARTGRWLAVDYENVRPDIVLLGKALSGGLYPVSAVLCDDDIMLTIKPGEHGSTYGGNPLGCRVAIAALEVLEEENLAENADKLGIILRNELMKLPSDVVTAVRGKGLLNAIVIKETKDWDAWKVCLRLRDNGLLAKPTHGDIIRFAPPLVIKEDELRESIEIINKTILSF
Chain of UniProt O96028 (O96028 whole entry, looked up): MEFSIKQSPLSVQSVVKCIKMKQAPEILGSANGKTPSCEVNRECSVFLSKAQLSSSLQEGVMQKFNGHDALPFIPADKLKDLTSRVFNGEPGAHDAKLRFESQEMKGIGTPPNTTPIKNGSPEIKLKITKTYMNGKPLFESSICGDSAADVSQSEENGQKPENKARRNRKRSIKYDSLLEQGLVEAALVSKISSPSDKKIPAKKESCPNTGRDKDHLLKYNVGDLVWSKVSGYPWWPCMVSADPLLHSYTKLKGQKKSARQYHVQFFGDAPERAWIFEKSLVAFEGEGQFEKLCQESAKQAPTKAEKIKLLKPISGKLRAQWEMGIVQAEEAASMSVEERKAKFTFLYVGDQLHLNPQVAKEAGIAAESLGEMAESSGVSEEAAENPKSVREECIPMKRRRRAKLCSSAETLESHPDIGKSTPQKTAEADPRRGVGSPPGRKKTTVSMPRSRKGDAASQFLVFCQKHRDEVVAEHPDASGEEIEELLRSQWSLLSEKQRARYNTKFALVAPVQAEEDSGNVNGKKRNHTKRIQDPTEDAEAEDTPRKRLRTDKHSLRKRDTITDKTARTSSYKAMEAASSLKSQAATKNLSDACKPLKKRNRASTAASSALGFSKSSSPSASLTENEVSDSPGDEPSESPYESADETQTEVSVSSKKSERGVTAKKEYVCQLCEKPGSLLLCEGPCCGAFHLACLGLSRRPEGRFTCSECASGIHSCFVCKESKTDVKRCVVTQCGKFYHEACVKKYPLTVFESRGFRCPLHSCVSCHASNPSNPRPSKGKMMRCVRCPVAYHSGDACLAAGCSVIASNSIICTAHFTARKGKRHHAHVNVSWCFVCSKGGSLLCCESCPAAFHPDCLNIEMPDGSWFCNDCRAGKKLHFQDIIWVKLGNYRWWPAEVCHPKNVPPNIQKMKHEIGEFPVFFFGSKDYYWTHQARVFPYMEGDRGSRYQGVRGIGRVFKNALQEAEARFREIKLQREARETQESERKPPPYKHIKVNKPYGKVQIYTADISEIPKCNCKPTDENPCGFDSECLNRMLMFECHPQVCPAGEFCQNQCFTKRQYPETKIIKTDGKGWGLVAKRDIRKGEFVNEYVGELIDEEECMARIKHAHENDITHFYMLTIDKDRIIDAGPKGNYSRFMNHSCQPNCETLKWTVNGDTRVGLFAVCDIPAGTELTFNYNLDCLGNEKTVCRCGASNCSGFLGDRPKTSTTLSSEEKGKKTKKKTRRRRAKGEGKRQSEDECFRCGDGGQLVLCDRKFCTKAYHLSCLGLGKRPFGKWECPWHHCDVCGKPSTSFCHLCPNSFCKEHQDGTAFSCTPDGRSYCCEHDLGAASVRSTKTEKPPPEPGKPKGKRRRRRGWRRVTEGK
Chain of UniProt O75914 (O75914 whole entry, looked up): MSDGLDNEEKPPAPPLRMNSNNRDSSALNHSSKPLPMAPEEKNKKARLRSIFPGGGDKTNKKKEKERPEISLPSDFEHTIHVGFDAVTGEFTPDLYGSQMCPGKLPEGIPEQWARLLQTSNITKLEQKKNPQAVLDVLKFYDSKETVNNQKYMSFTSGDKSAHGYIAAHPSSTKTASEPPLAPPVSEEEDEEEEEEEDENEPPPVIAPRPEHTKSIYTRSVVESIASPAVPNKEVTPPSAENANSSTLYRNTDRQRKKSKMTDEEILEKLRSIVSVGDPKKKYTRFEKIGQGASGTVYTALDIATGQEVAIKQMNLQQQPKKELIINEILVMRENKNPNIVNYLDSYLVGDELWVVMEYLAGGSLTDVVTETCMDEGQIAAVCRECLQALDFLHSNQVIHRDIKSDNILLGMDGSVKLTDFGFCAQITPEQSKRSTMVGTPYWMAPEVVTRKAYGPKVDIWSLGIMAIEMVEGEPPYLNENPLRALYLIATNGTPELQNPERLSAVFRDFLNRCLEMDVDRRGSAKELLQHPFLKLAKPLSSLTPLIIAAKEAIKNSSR
Chain of UniProt Q96P11 (Q96P11 whole entry, looked up): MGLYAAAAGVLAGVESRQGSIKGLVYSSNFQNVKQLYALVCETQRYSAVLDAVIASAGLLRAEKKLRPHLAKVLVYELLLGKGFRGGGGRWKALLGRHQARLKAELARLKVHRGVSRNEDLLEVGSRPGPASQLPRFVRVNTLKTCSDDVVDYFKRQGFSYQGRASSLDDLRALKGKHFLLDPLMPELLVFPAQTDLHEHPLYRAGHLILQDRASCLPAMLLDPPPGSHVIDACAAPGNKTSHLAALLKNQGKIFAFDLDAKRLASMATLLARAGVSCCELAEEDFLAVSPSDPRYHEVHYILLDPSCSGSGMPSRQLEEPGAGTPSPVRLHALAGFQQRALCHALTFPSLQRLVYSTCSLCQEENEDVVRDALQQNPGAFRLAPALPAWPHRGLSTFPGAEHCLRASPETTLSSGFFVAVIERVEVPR
Chain of UniProt Q8NFH3 (Q8NFH3 whole entry, looked up): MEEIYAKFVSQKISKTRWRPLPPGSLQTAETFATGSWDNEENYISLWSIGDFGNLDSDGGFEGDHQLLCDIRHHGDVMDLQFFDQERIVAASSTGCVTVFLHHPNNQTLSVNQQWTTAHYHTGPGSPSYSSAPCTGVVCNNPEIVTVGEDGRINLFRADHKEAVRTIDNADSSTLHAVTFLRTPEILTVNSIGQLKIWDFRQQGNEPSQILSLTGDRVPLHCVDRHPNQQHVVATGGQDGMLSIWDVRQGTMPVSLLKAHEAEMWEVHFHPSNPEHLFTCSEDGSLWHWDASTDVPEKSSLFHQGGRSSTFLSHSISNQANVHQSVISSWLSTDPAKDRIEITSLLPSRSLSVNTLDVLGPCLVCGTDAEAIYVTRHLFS

Target	probe-labelled cysteine peptide fold change (10 µM)	probe-labelled cysteine peptide fold change (50 µM)
P4HA1_P13674_293_QKYEMLCR (UniProt P13674)	-0.0868	-0.162
OS9_Q13438_181_CDLNGRPR (UniProt Q13438)	0.0235	0.139
PDCD2L_Q9BRP1_191_LQDAVLGAAHPVPPGLPLFLPYYICVADEDDYRDFVNLDHAHSLLR (UniProt Q9BRP1)	-0.928	0.29
NDUFB10_O96000_119_EGQNYQQNCIK (UniProt O96000)	-0.0835	-0.0614
OPLAH_O14841_408_LLPASFPCIFGPGENQPLSPEASR (UniProt O14841)	-0.283	-0.252
PASK_Q96RG2_759+761_ELFFSDQTDQTSSNCSCATSELR (UniProt Q96RG2)	0.0516	0.0688
PDLIM7_Q9NR12_370_MTWHVHCFTCAACK (UniProt Q9NR12)	-0.0568	0.119
NSUN5_Q96P11_278+279_AGVSCCELAEEDFLAVSPSDPR (UniProt Q96P11)	0.234	-0.117
OSBPL1A_Q9BXW6_340_EDWLEAIEEHSAYSTHYCSQDQLTDEEEEDTVSAADLKK (UniProt Q9BXW6)	0.199	-0.153
NUP205_Q92621_1032_TCLHAILNILEK (UniProt Q92621)	0.00038	-0.0819
NPTX1_Q15818_89_CESQSTLDPGAGEAR (UniProt Q15818)	-0.269	0.111
PARP1_P09874_845_IEREGECQR (UniProt P09874)	-0.00747	0.129
ORC5_O43913_10_PHLENVVLCR (UniProt O43913)	-0.0683	-0.0422
NOP58_Q9Y2X3_106_LNLSCIHSPVVNELMR (UniProt Q9Y2X3)	0.0103	0.12
PDF_Q9HBH1_222_IIQHEMDHLQGCLFIDK (UniProt Q9HBH1)	-0.0352	0.0675
NUP43_Q8NFH3_222_VPLHCVDRHPNQQHVVATGGQDGMLSIWDVR (UniProt Q8NFH3)	0.271	0.0847
PACSIN2_Q9UNF0_465_MEDEDEQGWCK (UniProt Q9UNF0)	0.118	0.00577
NUP133_Q8WUM0_457_IVFNAQGDSVLGAGACGGVPIIFSR (UniProt Q8WUM0)	-0.146	-0.142
NUP98_P52948_1711_HIQQVDCSGNDLEQLHIK (UniProt P52948)	0.207	0.108
NCOA7_Q8NI08_487_GALDLETCEK (UniProt Q8NI08)	-0.182	-0.181
NSD2_O96028_1102_KGEFVNEYVGELIDEEECMAR (UniProt O96028)	-0.163	-0.0932
NECAP2_Q9NVZ3_11_MEESGYESVLCVKPDVHVYR (UniProt Q9NVZ3)	-0.174	-0.048

Target	probe-labelled cysteine peptide fold change (10 µM)	probe-labelled cysteine peptide fold change (50 µM)
PAK3_O75914_424_LTDFGFCAQITPEQSKR (UniProt O75914)	-0.27	-0.161
OCIAD2_Q56VL3_106_VSYIGVCQSK (UniProt Q56VL3)	-0.0503	0.116
OAS3_Q9Y6K5_350_AGCSGLGHPIQLDPNQK (UniProt Q9Y6K5)	-0.0319	-0.0671
PARK7_Q99497_46_DPVQCSR (UniProt Q99497)	0.105	0.0666
NUDT4B_A0A024RBG1_28_AACLCFR<|>NUDT3_O95989_25_AACLCFR<|>NUDT10_Q8NFP7_24_AACLCFR<|>NUDT11_Q96G61_24_AACLCFR<|>NUDT4_Q9NZJ9_25_AACLCFR (UniProt Q9NZJ9+Q8NFP7+Q96G61+O95989)	0.153	0.0838
NUP160_Q12769_1042_QLVVVLCER (UniProt Q12769)	0.25	0.0629
NSUN5P1_Q3KNT7-3_149_AAAGACTPPCT<|>NSUN5_Q96P11-2_461_AAAGACTPPCT (UniProt Q96P11+Q3KNT7)	0.129	-0.0921
PDHB_P11177_161_GPNGASAGVAAQHSQCFAAWYGHCPGLK (UniProt P11177)	0.0327	0.0759
PARP14_Q460N5_1274_ECSQQAQQR (UniProt Q460N5)	0.0962	-0.0412
OPLAH_O14841_1053_DIPLNQGCLAPVR (UniProt O14841)	-0.146	0.136
NVL_O15381_431_FDREICLGIPDEASR (UniProt O15381)	-0.0502	0.0728
OSGEP_Q9NPF4_160_IFGETIDIAVGNCLDR (UniProt Q9NPF4)	0.0104	-0.0314
PCNA_P12004_135_LMDLDVEQLGIPEQEYSCVVK (UniProt P12004)	-0.113	0.0916
OAT_P04181_150_VLPMNTGVEAGETACK (UniProt P04181)	0.0276	0.0487
NCDN_Q9UBB6-2_5_ASDCEPALNQAEGR (UniProt Q9UBB6)	0.0744	-0.297
NOL6_Q9H6R4_256_LHPCPPPDFFRPCR (UniProt Q9H6R4)	0.0181	0.0433
PARP4_Q9UKK3_1099_LLVYGFIPHCTQATLCALIQEK (UniProt Q9UKK3)	0.224	-0.243
P4HB_P07237_397+400_NVFVEFYAPWCGHCK (UniProt P07237)	-0.122	-0.34
NET1_Q7Z628_267_GYCSNQLAAK (UniProt Q7Z628)	0.0505	0.103
NPM1_P06748_21_MEDSMDMDMSPLRPQNYLFGCELK (UniProt P06748)	-0.279	-0.642
PA2G4_Q9UQ80_296_MGVVECAKHELLQPFNVLYEK (UniProt Q9UQ80)	-0.781	-0.434
NF1_P21359_1016_LCQLVEVMMAR (UniProt P21359)	0.0549	0.181
